Results on 25 compounds are retold here after PubChem BioAssay.

A number with no mark means an inactive call.

The nature of the assay: change in splice reporter luminescence, either direction, cell-based, HEK293, spliceosome inhibition project, primary screen (AID 1101).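 Further: HEK293 cells carrying a splicing-competent luciferase reporter gene; test concentration not given here.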 The note with it: HEK293 splicing luciferase reporter, 24 h, higher = more signal, called active from +8 up or from −8 down.
In the case of `COC(=O)[C@@]1(Cc2ccccc2)[C@H]2c3cc(C(=O)N4CCCC4)[nH]c3C[C@H]2CN1C(=O)c1ccccc1`, the z-score is -0.0516. In the case of `O=C(O)[C@H](Cc1ccccc1)n1cc(-c2ccccn2)nn1` it was -0.27; in that of `O=C1O[C@@H](c2ccccc2)[C@@H](c2ccccc2)N2[C@@H](c3ccccc3OCCO)[C@]3(C(=O)Nc4ccc(C#CCCO)cc43)[C@@H](C(=O)N3CCN(c4ncccn4)CC3)[C@H]12`, -1.09. In the case of `COc1ccc([Si](C)(C)[C@@H]2[C@@H](CCO)O[C@]3(C(=O)N(Cc4cccc(N5C(=O)c6ccccc6Oc6ccccc65)c4)c4ccccc43)[C@H]2C)cc1` it was -1.19; in that of `CN(C)CCCN1C(=O)[C@@]2(c3ccc([N+](=O)[O-])cc3)CC(=O)N(CC34CC5CC(CC(C5)C3)C4)[C@@H]2c2ccc(CO)cc21`, 0.626; in that of `C[C@]12C(=O)N(CCCCCCO)[C@@H]3C(=O)N(c4ccc(Cl)cc4)CC=CC31O[C@@H]1/C=C\CCCOC(=O)C12` (stereo not given in full), -1.54. As for `CC1CC/C=C\[C@H]2OC34C=CCN(c5ccc6ccccc6c5)C(=O)[C@H]3N(C(CO)C(C)C)C(=O)[C@@H]4C2C(=O)O1` (stereo not given in full), the z-score was 6.6e-05. In the case of `O=C1O[C@@H](c2ccccc2)[C@@H](c2ccccc2)N2[C@@H](c3ccc(O)cc3)[C@]3(C(=O)Nc4ccc(C#CC5=CCCCC5)cc43)[C@@H](C(=O)N3CCN(c4ncccn4)CC3)[C@H]12` it was -0.339; in that of `C[C@H]1ON(c2ccc(C(=O)OC(C)(C)C)cc2)[C@@H](c2ccc(O)cc2)[C@@H]1C(=O)N1C(=O)OC[C@@H]1c1ccccc1`, 0.242; in that of `CCOC(=O)C[C@H]1[C@H](OC(=O)Cc2ccc3c(c2)OCO3)[C@@H](NC(=O)C2CCCCC2)c2cc(OCCCO)ccc2N1C(=O)c1ccc2ccccc2n1`, -1.49. For `CN1C(=O)C2C=CC(C(O)c3c(F)cccc3Cl)N(Nc3ccccc3)C2C1=O` (stereo not given), the z-score is 1.29.

Consider `COCCCNC(=O)[C@]1(Cc2ccccc2CN=[N+]=[N-])N=C(c2ccc(OCCCO)cc2)O[C@@H]1c1ccccc1`, for which the z-score is -0.697. Turning to `[N-]=[N+]=NCc1ccccc1C[C@@]1(C(N)=O)N=C(c2ccc(OCCCO)cc2)O[C@@H]1c1ccccc1CN=[N+]=[N-]`, the z-score is 0.515. Regarding `COC(=O)[C@@]1(Cc2ccc(OC)cc2)[C@H]2c3cc(C(=O)N4CCCC4)n(CCc4cc5ccccc5[nH]4)c3C[C@H]2CN1C(=O)c1ccccc1`, the z-score is 0.0555. As to `COCCOC(=O)N1C(=O)[C@@]2(c3cc(C#Cc4ccc(OC)cc4)ccc31)[C@H](C(=O)NC[C@H](O)c1ccccc1)[C@H]1C(=O)O[C@H](c3ccccc3)[C@H](c3ccccc3)N1[C@@H]2c1ccc(O)cc1`, the z-score is -0.577. The same measure for `C=CC[C@@]12N=C(c3ccc(OCCCO)cc3)O[C@@H]1c1ccccc1N(CCS(=O)(=O)c1ccccc1)C2=O`: -2.49.

`C=CCN1C(=O)[C@]2(CC=C)N=C(c3ccc(OCCCO)cc3)O[C@@H]2c2ccccc21`: the z-score was -0.436. Turning to `Cc1ccc(S[C@]2(C(=O)NCC(C)C)CC(=O)N(Cc3ccccc3Cl)[C@@H]2c2ccc(CO)cc2I)cc1`, the z-score was -0.611.

In the case of `COc1ccccc1CN1C(=O)c2ccccc2[C@](Cc2ccccc2I)(C(=O)NC(C)C)[C@@H]1c1ccc(CO)cc1`, the z-score was -0.691. Turning to `CCOc1cc(C(O)C2C=CC3C(=O)N(C4CCCCC4)C(=O)C3N2Nc2ccc(OC)cc2)ccc1O` (stereo not given), the z-score was -0.556. In the case of `COCCOC(=O)N1C(=O)[C@@]2(c3cc(C#Cc4ccc(OC)cc4)ccc31)[C@H](C(=O)N1CCCCCCC1)[C@H]1C(=O)O[C@H](c3ccccc3)[C@H](c3ccccc3)N1[C@@H]2c1ccc(O)cc1`, the z-score was -0.527. Take `C=C(C(=O)CC[C@H](OC(=O)c1cccnc1)c1ccc(CO)o1)C(C)C`: the z-score was 0.586. Take `COC(=O)[C@H](Cc1ccccc1)N1CC(/C=C/C2CC2)=C[C@@H]1[C@@H](O)Cc1ccccc1`: the z-score was 3.96. With `COC(=O)[C@@]1(Cc2ccc(OC)cc2)[C@H]2c3cc(C(=O)N(C)C)n(Cc4nc5ccccc5[nH]4)c3C[C@H]2CN1C(=O)c1ccccc1`, the z-score is -1.21. As for `CN(C)C(=O)[C@]1(CCC(=O)OC(C)(C)C)N=C(c2ccc(OCCCO)cc2)O[C@@H]1c1ccccc1`, the z-score was -0.403.
